Source: PubChem BioAssay (NCATS)
Results filed as inconclusive are left out. Calls of active or inactive are those of the source. Unless noted, the call rests on the fitted dose curve; in most records, active means well fitted curve in the direction sought with a large enough effect; inconclusive means small, poorly fitted or top-dose-only effect, or another doubt; inactive means no such curve, though single readings can be large; an effect the other way counts as inactive or inconclusive.

Columns and labels:
[1] = target: Beta-2 adrenergic receptor (Homo sapiens) (UniProt P07550); assay: qHTS validation assay of beta-arrestin-biased ligands of beta2-adrenergic receptor (AID 485366); further: 0% is about no effect
Chain of Beta-2 adrenergic receptor (Homo sapiens) (P07550 whole entry, looked up): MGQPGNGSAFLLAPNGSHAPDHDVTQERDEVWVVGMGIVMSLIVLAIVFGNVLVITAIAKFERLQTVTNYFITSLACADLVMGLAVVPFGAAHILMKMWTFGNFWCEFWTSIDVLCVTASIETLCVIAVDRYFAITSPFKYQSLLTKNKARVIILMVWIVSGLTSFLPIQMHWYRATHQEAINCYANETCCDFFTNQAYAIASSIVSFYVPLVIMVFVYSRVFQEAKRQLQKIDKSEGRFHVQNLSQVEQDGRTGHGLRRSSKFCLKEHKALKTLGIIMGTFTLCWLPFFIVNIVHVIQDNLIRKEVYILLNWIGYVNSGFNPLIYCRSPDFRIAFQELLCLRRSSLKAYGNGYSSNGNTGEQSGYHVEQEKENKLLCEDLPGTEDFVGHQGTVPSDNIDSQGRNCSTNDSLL
How it was run: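 Tango cells (recombinant beta2-AR with recombinant beta-arrestin; recruitment releases tTA driving luciferase) were treated with compounds titrated up to 46 microM for 18 hr at 37 degrees C. Luminescence gave %Activity, and concentration-response curves were curve-classified.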

[2] = target: ATP-dependent 6-phosphofructokinase (Trypanosoma brucei brucei) (UniProt O15648); assay: qHTS Validation Assay to Find Inhibitors of T. brucei phosphofructokinase (AID 485368)
Chain of ATP-dependent 6-phosphofructokinase (Trypanosoma brucei brucei) (O15648 whole entry, looked up): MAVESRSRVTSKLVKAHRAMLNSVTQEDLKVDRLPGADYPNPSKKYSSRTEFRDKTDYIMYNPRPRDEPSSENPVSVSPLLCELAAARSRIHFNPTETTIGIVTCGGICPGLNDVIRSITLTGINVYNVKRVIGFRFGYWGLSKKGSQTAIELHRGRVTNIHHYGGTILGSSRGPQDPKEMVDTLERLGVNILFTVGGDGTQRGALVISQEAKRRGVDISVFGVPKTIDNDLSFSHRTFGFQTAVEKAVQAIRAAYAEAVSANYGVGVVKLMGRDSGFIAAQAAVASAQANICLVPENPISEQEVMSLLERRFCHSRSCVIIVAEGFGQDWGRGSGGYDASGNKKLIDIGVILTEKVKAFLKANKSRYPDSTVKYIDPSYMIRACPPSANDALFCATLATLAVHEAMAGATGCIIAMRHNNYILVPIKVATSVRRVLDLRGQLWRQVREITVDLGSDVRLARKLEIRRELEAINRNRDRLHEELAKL
How it was run: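 Compounds (up to 57 uM, titration series) were pinned into substrate buffer, then 1.25 nM PFK added; after 45 min at room temperature, ADP product was quantified by ADP-Glo luminescence and concentration-response curves fitted.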

[3] = target: Thioredoxin reductase 1, cytoplasmic (Rattus norvegicus) (UniProt O89049); assay: qHTS Assay for Substrates of Mammalian Selenoprotein Thioredoxin Reductase 1 (TrxR1) (AID 488772);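 further: NADPH fluorescence in the first read after selenite addition and not the 8 min delta; series mostly up to about 57 µM; 0% is about no effect; a drop in NADPH fluorescence below the no-compound background marks a TrxR1 substrate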
Chain of Thioredoxin reductase 1, cytoplasmic (Rattus norvegicus) (O89049 whole entry, looked up): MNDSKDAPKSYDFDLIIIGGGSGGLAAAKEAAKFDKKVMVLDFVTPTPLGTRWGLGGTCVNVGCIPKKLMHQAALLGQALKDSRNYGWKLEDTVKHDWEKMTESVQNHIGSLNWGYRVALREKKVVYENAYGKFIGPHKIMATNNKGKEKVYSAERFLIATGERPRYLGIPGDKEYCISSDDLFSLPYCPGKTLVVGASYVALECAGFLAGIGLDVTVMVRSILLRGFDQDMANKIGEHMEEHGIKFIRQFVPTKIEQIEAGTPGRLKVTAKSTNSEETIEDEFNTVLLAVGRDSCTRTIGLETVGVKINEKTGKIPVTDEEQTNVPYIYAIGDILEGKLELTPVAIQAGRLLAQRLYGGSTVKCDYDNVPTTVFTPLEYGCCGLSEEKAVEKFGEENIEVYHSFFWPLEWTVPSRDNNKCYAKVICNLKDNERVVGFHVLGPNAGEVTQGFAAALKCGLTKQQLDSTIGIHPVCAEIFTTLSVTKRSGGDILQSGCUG
How it was run: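 Quantitative HTS in Tris-HCl buffer at pH 7.5 with EDTA and Tween-20, using rat TrxR1, 400 uM NADPH and 400 uM selenite (final). A fall in initial NADPH fluorescence relative to background marked substrate behaviour.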

[4] = target: Flap endonuclease 1 (Homo sapiens) (UniProt P39748); assay: qHTS Validation Assay for the Inhibitors of Human Flap endonuclease 1 (FEN1) (AID 488816); further: potency means the concentration at half of the fitted maximal effect
Chain of Flap endonuclease 1 (Homo sapiens) (P39748 whole entry, looked up): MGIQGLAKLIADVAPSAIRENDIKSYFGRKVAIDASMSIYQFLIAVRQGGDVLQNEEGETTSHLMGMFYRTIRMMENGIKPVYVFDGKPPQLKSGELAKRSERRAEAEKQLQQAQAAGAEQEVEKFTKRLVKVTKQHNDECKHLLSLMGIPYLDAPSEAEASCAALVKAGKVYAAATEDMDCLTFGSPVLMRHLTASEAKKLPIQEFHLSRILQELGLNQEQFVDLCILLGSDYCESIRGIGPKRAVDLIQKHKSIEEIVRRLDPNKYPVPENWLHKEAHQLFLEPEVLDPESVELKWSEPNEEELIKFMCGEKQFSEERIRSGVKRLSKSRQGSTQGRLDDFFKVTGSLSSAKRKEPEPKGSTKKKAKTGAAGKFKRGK
How it was run: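 FEN1, dispensed as a 10 nM reagent, was preincubated with pin-transferred compounds for 15 min at room temperature before substrate was added (50 nM final). Plates were read at 0 and 15 min, and a four-parameter Hill equation was fitted to the concentration-response data.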

[5] = target: M-phase phosphoprotein 8 (Homo sapiens) (UniProt Q99549); assay: qHTS Validation Assay for Inhibitors for MPP8 Chromodomain Interactions with Methylated Histone Tails (AID 488949);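 further: 50 nM MPP8 with 50 nM peptide preformed then compounds added for 30 min; AlphaScreen signal from MPP8 chromodomain bound to biotinylated H3K9me3 peptide; top concentration of the series differs between compounds; on the % scale 0 is the no-effect control and ±100 the full control effect; nearly all actives have a fitted effect of over 55% in size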
Chain of M-phase phosphoprotein 8 (Homo sapiens) (Q99549 whole entry, looked up): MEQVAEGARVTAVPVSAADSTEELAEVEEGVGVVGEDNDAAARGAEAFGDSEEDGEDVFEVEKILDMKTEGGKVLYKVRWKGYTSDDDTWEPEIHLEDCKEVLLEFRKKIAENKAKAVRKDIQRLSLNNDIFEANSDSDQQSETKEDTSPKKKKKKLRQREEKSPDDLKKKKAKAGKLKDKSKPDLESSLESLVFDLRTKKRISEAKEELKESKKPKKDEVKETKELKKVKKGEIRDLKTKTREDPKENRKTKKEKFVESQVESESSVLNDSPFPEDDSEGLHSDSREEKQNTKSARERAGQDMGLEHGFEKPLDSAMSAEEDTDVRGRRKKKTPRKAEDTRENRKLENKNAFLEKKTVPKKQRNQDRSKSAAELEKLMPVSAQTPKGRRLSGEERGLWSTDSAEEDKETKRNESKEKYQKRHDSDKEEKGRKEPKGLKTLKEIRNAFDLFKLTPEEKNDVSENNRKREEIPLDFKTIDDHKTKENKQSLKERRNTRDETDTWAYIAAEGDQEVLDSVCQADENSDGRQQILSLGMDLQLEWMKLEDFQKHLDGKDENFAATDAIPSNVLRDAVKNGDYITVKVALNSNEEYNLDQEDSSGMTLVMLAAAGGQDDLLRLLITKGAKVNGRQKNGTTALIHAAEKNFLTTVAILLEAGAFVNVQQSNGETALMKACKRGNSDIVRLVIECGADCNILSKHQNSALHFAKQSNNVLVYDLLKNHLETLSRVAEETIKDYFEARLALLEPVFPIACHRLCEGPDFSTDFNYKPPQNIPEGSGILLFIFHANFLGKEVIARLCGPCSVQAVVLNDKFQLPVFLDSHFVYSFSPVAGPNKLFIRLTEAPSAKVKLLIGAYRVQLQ
How it was run: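 50 nM MPP8 + 50 nM b-H3K9me3 peptide, PBS pH 7.4/0.01% Tween-20, 30 min RT; + cpd 30 min RT; + AlphaScreen donor/Ni-chelate acceptor beads 10 ug/mL final, 30 min dark; luminescence read.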

[6] = target: Chromobox protein homolog 1 (Homo sapiens) (UniProt P83916); assay: qHTS Validation Assay for Inhibitors of HP1-beta Chromodomain Interactions with Methylated Histone Tails (AID 488953);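 further: loss of AlphaScreen luminescence from HP1-beta binding biotinylated H3K9me3 peptide; series mostly up to about 110 µM; on the % scale 0 is the no-effect control and ±100 the full control effect; nearly all actives have a fitted effect of over 50% in size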
Chain of Chromobox protein homolog 1 (Homo sapiens) (P83916 whole entry, looked up): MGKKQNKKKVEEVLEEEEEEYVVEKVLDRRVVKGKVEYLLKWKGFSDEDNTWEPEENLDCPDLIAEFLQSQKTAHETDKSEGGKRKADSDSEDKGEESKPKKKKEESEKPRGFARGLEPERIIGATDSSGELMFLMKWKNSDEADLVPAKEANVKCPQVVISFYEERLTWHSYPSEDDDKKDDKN
How it was run: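 Measured as loss of AlphaScreen luminescence from streptavidin donor and nickel acceptor beads (10 ug/mL final) bridging HP1-beta and biotin-H3(1-18)K9me3, each 50 nM. Compounds met the preassembled complex for 30 min at RT.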

[7] = target: Methanococcus maripaludis chaperonin (MmCpn) (UniProt Q6LX38); assay: High-Throughput Screening for Modulators of Cytosolic Chaperonin Activity: MmCpn Primary Screen (AID 488978);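 further: 50 nM MmCpn enzyme hydrolysing 30 µM ATP at 37 °C; 0% is about no effect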
Chain of Methanococcus maripaludis chaperonin (MmCpn) (Q6LX38 1-543): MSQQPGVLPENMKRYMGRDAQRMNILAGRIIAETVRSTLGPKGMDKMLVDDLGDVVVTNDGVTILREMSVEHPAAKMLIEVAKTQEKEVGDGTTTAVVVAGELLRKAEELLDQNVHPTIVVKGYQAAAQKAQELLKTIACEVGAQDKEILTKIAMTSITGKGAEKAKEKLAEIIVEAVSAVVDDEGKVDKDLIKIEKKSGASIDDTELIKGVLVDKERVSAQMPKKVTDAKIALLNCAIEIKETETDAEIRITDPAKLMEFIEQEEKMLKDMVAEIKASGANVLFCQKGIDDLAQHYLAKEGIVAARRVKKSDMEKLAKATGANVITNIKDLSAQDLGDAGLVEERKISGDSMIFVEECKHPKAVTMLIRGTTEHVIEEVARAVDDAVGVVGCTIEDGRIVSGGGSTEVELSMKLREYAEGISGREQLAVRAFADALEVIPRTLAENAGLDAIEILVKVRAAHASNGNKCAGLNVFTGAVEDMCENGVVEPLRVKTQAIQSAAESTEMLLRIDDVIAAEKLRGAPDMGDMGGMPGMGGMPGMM
How it was run: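 Steps: chaperonin 50 nM final; add compound, 5 min RT; start with ATP, 30 uM final; hold 10 min at 37C; add ADP Transcreener HTRF reagent, 5 min; read ex 320, em 590 and 665 nm.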

[8] = target: Thyrotropin receptor (Homo sapiens) (UniProt P16473); assay: qHTS Assay for Antagonists of the Thyroid Stimulating Hormone Receptor (AID 488980); further: series mostly up to about 58 µM; 0% is about no effect
Chain of Thyrotropin receptor (Homo sapiens) (P16473 whole entry, looked up): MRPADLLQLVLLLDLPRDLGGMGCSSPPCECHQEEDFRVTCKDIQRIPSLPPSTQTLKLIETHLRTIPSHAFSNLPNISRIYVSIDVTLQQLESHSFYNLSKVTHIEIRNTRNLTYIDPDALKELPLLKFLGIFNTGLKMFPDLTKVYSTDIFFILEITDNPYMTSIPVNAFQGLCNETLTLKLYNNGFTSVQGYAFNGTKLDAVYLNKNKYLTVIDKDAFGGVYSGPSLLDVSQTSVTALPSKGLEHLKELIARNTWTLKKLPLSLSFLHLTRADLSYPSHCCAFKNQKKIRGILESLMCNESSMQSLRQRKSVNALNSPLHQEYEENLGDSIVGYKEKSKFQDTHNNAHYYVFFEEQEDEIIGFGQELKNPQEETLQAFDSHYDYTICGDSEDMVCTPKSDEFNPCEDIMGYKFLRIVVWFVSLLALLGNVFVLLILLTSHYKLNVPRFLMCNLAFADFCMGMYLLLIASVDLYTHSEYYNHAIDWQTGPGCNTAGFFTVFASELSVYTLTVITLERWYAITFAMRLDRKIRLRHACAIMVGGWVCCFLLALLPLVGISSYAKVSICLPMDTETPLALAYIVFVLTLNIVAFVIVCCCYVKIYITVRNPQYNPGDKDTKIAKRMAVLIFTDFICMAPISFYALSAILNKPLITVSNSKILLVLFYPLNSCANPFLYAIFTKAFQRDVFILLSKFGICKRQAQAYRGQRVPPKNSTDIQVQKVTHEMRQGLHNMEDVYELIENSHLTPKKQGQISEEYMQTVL
How it was run: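 Readout is cAMP by HTRF competition between cellular cAMP and cAMP-d2 for a cryptate-labelled antibody. Antagonism was assessed in TSHR-transfected HEK293 cells stimulated with 4 nM TSH (EC80, final) in the presence of RO 20-1724.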

[9] = target: D(1A) dopamine receptor (Homo sapiens) (UniProt P21728); assay: HTS Assay for Allosteric Agonists of the Human D1 Dopamine Receptor: Primary Screen for Agonists (AID 488981); further: 0% is about no effect
Chain of D(1A) dopamine receptor (Homo sapiens) (P21728 whole entry, looked up): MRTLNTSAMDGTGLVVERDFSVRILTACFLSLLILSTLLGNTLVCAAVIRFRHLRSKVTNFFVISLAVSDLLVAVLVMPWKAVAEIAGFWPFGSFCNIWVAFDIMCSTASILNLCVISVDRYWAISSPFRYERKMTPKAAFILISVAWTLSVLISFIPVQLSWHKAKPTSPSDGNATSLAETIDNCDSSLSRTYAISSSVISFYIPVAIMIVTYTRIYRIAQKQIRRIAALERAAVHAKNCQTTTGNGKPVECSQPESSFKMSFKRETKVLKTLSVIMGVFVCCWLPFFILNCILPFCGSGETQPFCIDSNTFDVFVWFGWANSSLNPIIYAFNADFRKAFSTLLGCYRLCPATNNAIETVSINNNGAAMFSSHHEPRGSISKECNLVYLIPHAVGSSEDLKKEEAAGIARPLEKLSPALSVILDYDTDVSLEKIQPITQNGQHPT
How it was run: (§1)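 Tetracycline-induced HEK293 T-REx cells force-coupled to calcium signalling were incubated overnight at 30 C and dye-loaded at room temperature. Calcium flux over 180 s after compound addition flagged agonists; a further 180 s read after EC20 dopamine flagged potentiators.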

[10] = target: D(1A) dopamine receptor (Homo sapiens) (UniProt P21728); assay: HTS Assay for Allosteric Agonists of the Human D1 Dopamine Receptor: Primary Screen for Potentiators (AID 488982); further: potency means the concentration at half of the fitted maximal effect
How it was run: as §1

[11] = target: D(1A) dopamine receptor (Homo sapiens) (UniProt P21728); assay: HTS Assay for Allosteric Agonists of the Human D1 Dopamine Receptor: Primary Screen for Antagonists (AID 488983);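 further: calcium flux response to an EC80 dopamine challenge measured with no-wash dye; nearly all actives have a fitted effect of over 65% in size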; further: potency means the concentration at half of the fitted maximal effect
How it was run: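 Screening of inducible HEK293 T-REx D1 cells: compound first, EC80 dopamine 180 s later, each phase read kinetically for calcium over 180 s.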

[12] = target: Thyrotropin-releasing hormone receptor (Homo sapiens) (UniProt P34981); assay: qHTS for Small Molecule Agonists and Allosteric Enhancers of Human TRH Receptor: Validation Screen for Agonists (AID 493127;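 active means calcium activation more than 3 SD above the typical response in the agonist read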;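 further: intracellular calcium rise by fluo-8 fluorescence before TRH EC20 addition; 0% is about no effect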); conditions: TRH receptor agonist cell assay; at 2 µM; hits give high values
Chain of Thyrotropin-releasing hormone receptor (Homo sapiens) (P34981 whole entry, looked up): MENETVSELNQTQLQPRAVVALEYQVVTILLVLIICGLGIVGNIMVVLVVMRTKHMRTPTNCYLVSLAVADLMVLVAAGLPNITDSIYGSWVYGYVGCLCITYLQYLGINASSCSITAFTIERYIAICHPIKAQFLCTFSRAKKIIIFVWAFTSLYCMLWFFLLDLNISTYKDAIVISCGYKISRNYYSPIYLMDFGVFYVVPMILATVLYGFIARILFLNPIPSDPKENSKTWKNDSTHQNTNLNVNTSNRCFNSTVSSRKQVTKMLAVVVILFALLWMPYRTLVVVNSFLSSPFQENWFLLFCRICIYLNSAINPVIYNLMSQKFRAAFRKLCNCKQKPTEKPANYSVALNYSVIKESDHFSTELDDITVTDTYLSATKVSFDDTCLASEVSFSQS
How it was run: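 Gq-coupled calcium mobilization in TRHR cells after compound addition, monitored kinetically with fluo-8 dye on an FDSS reader.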

[13] = Quantitative high throughput screen for delayed death inhibitors of the malarial parasite plastid, 96 hour incubation (AID 488745);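 further: luciferase-expressing P. falciparum in erythrocytes at 2% hematocrit and 0.1% parasitemia; series mostly up to about 29 µM; on the % scale 0 is the no-effect control and ±100 the full control effect; nearly all actives have a fitted effect of over 70% in size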
How it was run: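 Growth of reporter-bearing P. falciparum in red cells is measured after 96 h with compound, covering two erythrocytic cycles. Luminescence from the integrated luciferase serves as the growth signal.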

[14] = Quantitative high throughput screen for delayed death inhibitors of the malarial parasite plastid, 48 hour incubation (AID 488752); further: on the % scale 0 is the no-effect control and ±100 the full control effect; nearly all actives have a fitted effect of over 65% in size
How it was run: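 One parasite generation (48 h, 37 C, 5% CO2) of luciferase-reporter P. falciparum in erythrocytes is run with test compound; decreased luminescence indicates inhibited growth.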

[15] = target: Thioredoxin reductase 1, cytoplasmic (Rattus norvegicus) (UniProt O89049); assay: qHTS Assay for Inhibitors of Mammalian Selenoprotein Thioredoxin Reductase 1 (TrxR1) (AID 488773); conditions: Potency: inhibition;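 further: drop in NADPH fluorescence over an 8 min run after selenite addition; series mostly up to about 57 µM; on the % scale 0 is the no-effect control and ±100 the full control effect; nearly all actives have a fitted effect of over 40% in size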
How it was run: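 Steps: enzyme (90 nM) plus NADPH (400 uM final), 5 min at ~22 deg C; compound added, 15 min; selenite (400 uM final) added; fluorescence followed for 8 min. Concentration-response curves derived from the normalized delta values.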

[16] = target: Transient receptor potential cation channel subfamily V member 1 (Homo sapiens) (UniProt Q8NER1); assay: HTS Assay for Compounds that Act as Enhancers of the Vanilloid Receptor 1 (AID 488979); further: 0% is about no effect
How it was run: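 TRPV1-expressing cells loaded with Fluo-8 calcium dye; compounds added and calcium influx read kinetically for 3 min (agonist phase), then capsaicin at EC20 added and read 2 min more for enhancement. Fluorescence ex 480/em 520 nm.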

[17] = Validation screen for small molecules that induce genotoxicity in human embryonic kidney (HEK293T) cells expressing luciferase-tagged ELG1 (AID 493106); further: potency means the concentration at half of the fitted maximal effect
How it was run: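 Reporter-gene quantitative HTS in HEK293T cells carrying luciferase-tagged ELG1, whose level climbs under genotoxic stress. Compound exposure lasts 16 hr at 37 °C before luciferase detection.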

[18] = target: ATPase family AAA domain-containing protein 5 (Homo sapiens) (UniProt Q96QE3); assay: Validation screen for small molecules that inhibit ELG1-dependent DNA repair in human embryonic kidney (HEK293T) cells expressing luciferase-tagged ELG1 (AID 493107); further: nearly all actives have a fitted effect of over 70% in size; further: potency means the concentration at half of the fitted maximal effect
How it was run: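 Quantitative HTS in HEK293T cells carrying luciferase-tagged ELG1, stimulated with 5-fluorouridine alongside compound for 16 hr. Loss of luciferase signal marks inhibition of ELG1 response.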

Fc1ccc(CN(C2=NCCN2)c2c(Cl)cccc2Cl)cc1
inactive: outcome [1] | Potency [2] | outcome [3] | Potency [4] | Potency [5] | Potency [6] | outcome [7] | outcome [8] | Potency [9] | Potency [10] | Potency [11] | activation [12] 1.31%

O=C(O)c1cc2cc(F)ccc2[nH]1
inactive: outcome [1] | Potency [13] | Potency [14] | outcome [3] | Potency [15] | Potency [4] | Potency [5] | Potency [6] | outcome [7] | outcome [16] | outcome [8] | Potency [9] | Potency [10] | Potency [11] | Potency [17] | Potency [18] | activation [12] -2.56%

CCCCCCCCCC[Si](C)(C)CCC(=O)NC(Cc1ccc(C)cc1)c1ccccc1 (configuration not stated)
inactive: outcome [1] | Potency [13] | Potency [14] | outcome [3] | Potency [15] | Potency [4] | Potency [5] | Potency [6] | outcome [7] | outcome [16] | Potency [9] | Potency [10] | Potency [11] | Potency [17] | Potency [18] | activation [12] 0.812%

Oc1cc(O)c2c(c1)O[C@H](c1ccc(O)c(O)c1)[C@@H](O)C2
inactive: outcome [1] | Potency [13] | Potency [14] | outcome [3] | Potency [15] | Potency [5] | Potency [6] | outcome [7] | outcome [16] | outcome [8] | Potency [9] | Potency [10] | Potency [11] | Potency [18]
active: Potency [4] 4.74 µM

CCCCCC(O)CCCC(=O)O (configuration not stated)
inactive: outcome [1] | Potency [13] | Potency [14] | outcome [3] | Potency [15] | Potency [4] | Potency [5] | Potency [6] | outcome [7] | outcome [16] | outcome [8] | Potency [9] | Potency [10] | Potency [11] | Potency [17] | Potency [18] | activation [12] -0.375%

COc1ccc(-c2cc3ncc(C)n3c(Nc3ncccc3C(N)=O)n2)cc1OC
active: Potency [18] 1.03 µM
inactive: outcome [1] | Potency [2] | outcome [3] | Potency [4] | Potency [5] | Potency [6] | outcome [7] | Potency [9] | Potency [10] | Potency [11] | Potency [17]

COc1cccc(OC)c1OCCNCC1CSc2ccccc2O1 (configuration not stated)
inactive: outcome [1] | Potency [13] | Potency [14] | outcome [3] | Potency [15] | Potency [4] | Potency [5] | Potency [6] | outcome [7] | outcome [16] | Potency [9] | Potency [10] | Potency [17] | Potency [18] | activation [12] -3.81%
active: Potency [11] 1.26 µM

Nc1ccc(N2C(=O)c3ccccc3C2=O)c(Cl)c1
inactive: outcome [1] | Potency [13] | Potency [14] | outcome [3] | Potency [15] | Potency [4] | Potency [5] | Potency [6] | outcome [7] | outcome [16] | outcome [8] | Potency [9] | Potency [10] | Potency [11] | Potency [17] | Potency [18] | activation [12] -4.94%

O=C(O)C1CCNCC1
inactive: outcome [1] | Potency [13] | Potency [14] | outcome [3] | Potency [15] | Potency [4] | Potency [5] | Potency [6] | outcome [7] | outcome [16] | outcome [8] | Potency [9] | Potency [10] | Potency [11] | Potency [17] | Potency [18] | activation [12] -0.188%

c1ccc(C(NCCNC(c2ccccc2)c2ccccc2)c2ccccc2)cc1
inactive: outcome [1] | Potency [2] | outcome [3] | Potency [4] | Potency [5] | Potency [6] | outcome [7] | Potency [9] | Potency [10] | Potency [17] | Potency [18]

c1ccc(C(NCc2cccnc2)(c2ccccc2)c2ccccc2)cc1
inactive: outcome [1] | Potency [2] | outcome [3] | Potency [4] | Potency [5] | Potency [6] | Potency [9] | Potency [17]
active: Potency [10] 4.11 µM

CCCCOC(=O)NS(=O)(=O)c1sc(CC(C)C)cc1-c1ccc(Cn2c(CC)nc3c(C)cc(C)nc32)cc1
inactive: outcome [1] | Potency [2] | Potency [15] | Potency [4] | Potency [5] | Potency [6] | outcome [7] | outcome [16] | outcome [8] | Potency [9] | Potency [10] | Potency [17] | activation [12] 2.25%
active: Potency [18] 8.2 µM

Cn1cc(C(=O)OCC2CCN(CCNS(C)(=O)=O)CC2)c2ccccc21
inactive: outcome [1] | Potency [13] | Potency [14] | outcome [3] | Potency [15] | Potency [4] | Potency [5] | Potency [6] | outcome [7] | outcome [16] | outcome [8] | Potency [9] | Potency [10] | Potency [11] | Potency [17] | Potency [18] | activation [12] 0.688%

COc1cc(C(O)C(=O)O)ccc1O (configuration not stated)
inactive: outcome [1] | Potency [13] | Potency [14] | outcome [3] | Potency [15] | Potency [4] | Potency [5] | Potency [6] | outcome [7] | outcome [16] | outcome [8] | Potency [9] | Potency [10] | Potency [11] | Potency [17] | Potency [18] | activation [12] 1.12%

Cn1c(=O)c2[nH]c(C3CCCC3)nc2n(C)c1=O
inactive: outcome [1] | Potency [13] | Potency [14] | outcome [3] | Potency [15] | Potency [4] | Potency [5] | Potency [6] | outcome [7] | outcome [16] | Potency [9] | Potency [10] | Potency [11] | Potency [17] | Potency [18] | activation [12] 0.125%

O=c1cc(-c2ccccc2F)[nH]c2cc3c(cc12)OCO3
active: Potency [17] 5.17 µM
inactive: outcome [1] | Potency [2] | outcome [3] | Potency [4] | outcome [7] | Potency [9] | Potency [10] | Potency [11] | Potency [18]

C[C@H](O)C(=O)C1=Nc2c(nc(N)[nH]c2=O)NC1
inactive: outcome [1] | Potency [13] | Potency [14] | outcome [3] | Potency [15] | Potency [5] | Potency [6] | outcome [7] | outcome [16] | Potency [10] | Potency [11] | Potency [17] | Potency [18] | activation [12] 1.06%
